PfHsp90 set2 – reduces growth (ATP signal) of yeast expressing P. falciparum Hsp90. S. cerevisiae expressing PfHsp90, BacTiter-Glo ATP, 48 h; yeast lacking PDR1 and PDR3 efflux regulators. inhibition, % at 9.4 µM. hit rate 0.32% among 310,000;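 active = every replicate shows inhibition above about 80%, whatever the replicate mean, limit read from the data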;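 also: 0% = DMSO neutral controls and 100% = 20 µM radicicol positive controls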
tim10-1 inh – inhibits growth of tim10-1 mutant yeast. hit rate 2.2% among 330,000. S. cerevisiae tim10-1 ts strain growth, BacTiter-Glo, 24 h. AID 463190. inhibition, % at 20 µM;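 active = inhibition of at least 40%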;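 also: mutant grown at 25 °C; 0% = DMSO wells with yeast and 100% = wells holding no yeast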
Rce1 inhib – blocks yeast Ras-converting enzyme; yeast membranes, quenched prenylated peptide cleavage fluorescence; hit rate 0.27% among 290,000; calls only;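 active = fall in fluorescence gain of 50% or more versus controls, with final raw signal at or below 3038400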;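 also: plate controls were neutral control wells for no effect and wells lacking membranes for full effect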
Target sequence (Q03530 whole entry, looked up): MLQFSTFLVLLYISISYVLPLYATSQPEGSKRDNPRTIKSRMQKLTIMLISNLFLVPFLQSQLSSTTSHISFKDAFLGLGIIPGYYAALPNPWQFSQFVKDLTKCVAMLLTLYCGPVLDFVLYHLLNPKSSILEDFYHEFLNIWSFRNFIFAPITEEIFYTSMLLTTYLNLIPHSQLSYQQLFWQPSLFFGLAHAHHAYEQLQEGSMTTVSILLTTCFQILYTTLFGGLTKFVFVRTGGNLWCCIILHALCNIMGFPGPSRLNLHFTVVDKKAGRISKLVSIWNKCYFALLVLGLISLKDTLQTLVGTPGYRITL
TIM10 inh – inhibits growth of TIM10 yeast strain; S. cerevisiae TIM10 strain growth, BacTiter-Glo luminescence, 24 h; inhibition, % at 10 µM; hit rate 1.4% among 330,000; AID 463195;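 active = inhibition of 40% or more at the single tested concentration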;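 also: wild-type TIM10 isogenic control strain grown at permissive 25 °C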
tim23-1 inh – tim23-1 yeast growth inhibition; S. cerevisiae tim23-1 growth, BacTiter-Glo luminescence, 24 h; inhibition, % at 20 µM; hit rate 1.3% among 330,000;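 active = growth inhibition of the mutant yeast at or above 50%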;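 also: temperature-sensitive mutant grown at 25 °C; plate controls were DMSO-treated mutant yeast for no effect and medium wells lacking yeast for full effect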
tim10-1 conf – tim10-1 yeast growth inhibition, confirmed; shares compounds with tim10-1 inh; S. cerevisiae tim10-1 ts strain growth, BacTiter-Glo, 24 h; inhibition, % at 20 µM; hit rate 56% among 7,400; AID 463213;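 active = inhibition of yeast growth at or above a set limit in either of two repeat tests at 20 µM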;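 also: tim10-1 mutant grown at permissive 25 °C to find synthetic lethal compounds; 0% = DMSO yeast wells and 100% = medium wells without yeast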
An asterisk follows results filed as active; i = inactive; . = no result shown; + = active, no number. Shown are actives, neighbours in structure and some others; about 3.7% of the full set was active somewhere.

SMILES | PfHsp90 set2 | tim10-1 inh | Rce1 inhib | TIM10 inh | tim23-1 inh | tim10-1 conf
CC1CCCC(C)N1/N=C/c1ccccc1Br (configuration not stated) | 20.1 | -8.2 | i | -15.9 | 5.2 | .
Cc1[nH]c2ccc(C(=O)N3CCN(c4cccc(Cl)c4)CC3)cc2c1C | 93.0* | 56.0* | i | 13.5 | 48.1 | 13.4
COc1cc(C)cc(OC)c1OCC(=O)Nc1cc(C)on1 | 4.7 | -10.4 | . | -1.6 | 10.9 | .
O=C(Nc1cccc(S(=O)(=O)NC2=NCCC2)c1)C1CC(=O)N(c2ccc3c(c2)OCCO3)C1 (configuration not stated) | . | -1.4 | i | -3.0 | 4.0 | .
COc1ccc(S(=O)(=O)N2CC(O)CC2C(=O)Nc2cccnc2)cc1 (configuration not stated) | 2.3 | -2.3 | i | -7.9 | 2.4 | .
CCCN(CCC)S(=O)(=O)c1ccc(C(=O)Nc2nnc(-c3cc(OC)cc(OC)c3)o2)cc1 | -46.2 | 41.1* | i | 22.4 | -4.8 | 8.2
O=C(NCCO)c1cc2c([nH]c3ccccc32)c(-c2ccccc2)n1 | 5.8 | 43.4* | i | 15.4 | 22.9 | 13.8
COC(=O)c1ccc(C(C(=O)NC2CCCCC2)N(Cc2ccc(F)cc2)C(=O)Cc2cccs2)cc1 (configuration not stated) | -0.9 | 14.6 | i | -6.1 | 7.9 | .
Cc1ccc(/C=c2/sc3nnc(-c4ccccc4Cl)n3c2=O)o1 | 5.0 | 45.1* | i | 32.9 | 42.4 | 38.0*
O=C(CSc1nnc(COc2ccccc2)n1-c1ccccc1)c1ccccc1 | -14.6 | 40.4* | i | 0.0 | 26.0 | 13.9
Cc1nc(N2CCN(c3ccccn3)CC2)c2c(C)c(C(=O)Nc3c(F)cc(F)cc3Br)sc2n1 | -86.5 | 40.4* | i | 7.0 | 27.2 | 14.6
O=c1c(-c2ccccc2)c(O)c2cccc3c2n1CCC3 | 31.8 | -12.0 | i | 35.2 | -32.8 | .
Cc1ccc(S(=O)(=O)N/N=C\c2cc([N+](=O)[O-])ccc2Cl)cc1 | -18.6 | 46.1* | i | 21.9 | 37.3 | 32.2*
O=C(NCCCNc1ccc(C(F)(F)F)cc1[N+](=O)[O-])c1ccc(Cl)cc1 | 12.5 | 45.9* | i | -3.9 | 8.9 | -2.2
FC(F)(F)c1nnc(-c2ccccc2)nc1Oc1ccccc1 | -63.3 | 27.4 | i | 12.5 | 20.1 | .
COc1cc(C)nc(N(Cc2ccccc2)S(=O)(=O)c2ccccc2)n1 | -13.0 | 24.7 | i | 2.0 | 35.6 | .
COC(=O)c1c(NC(=O)CN2CCC3(O)CCCCC3C2c2ccccc2OC)sc(C)c1C (configuration not stated) | 11.8 | 40.0* | i | 33.7 | 31.2 | 28.4
C/C(CC(=O)Nc1ccc(Cl)c(C(F)(F)F)c1)=N\NC(=O)c1cnccn1 | -37.3 | 49.0* | i | 16.7 | 34.5 | 25.3
Brc1cccc(-c2nnc(SCc3ccon3)n2-c2ccccc2)c1 | -38.3 | 40.6* | i | 26.3 | 44.6 | 14.7
Cc1ccc(-c2nc(-c3ccccn3)no2)cc1Cl | 27.8 | 40.5* | i | 23.7 | 44.1 | 14.8
CCOC(=O)C1CCN(C(=O)c2oc3ccc4c(c3c2C)C(O)CC2(CCCCC2)O4)CC1 (configuration not stated) | 10.4 | 54.3* | i | 28.2 | 46.2 | 32.8*
O=C(/C=C/c1cccs1)c1cc(Br)ccc1OC(=O)N1CCOCC1 | -14.1 | 55.7* | i | 37.3 | 34.8 | 43.2*
Cc1cc(-c2ccccc2)n2ncc(-c3ccccc3)c2n1 | 1.7 | 32.3 | i | -2.1 | 30.7 | .
Cc1ccc(S(=O)(=O)c2cn(C)c3cc(N4CCOCC4)c(F)cc3c2=O)cc1 | -12.4 | 10.3 | + | 4.2 | 5.5 | .
CC1=CC(=C(C#N)C#N)C=C(C)N1CCC(C)C | 2.0 | 7.3 | i | 17.4 | 12.4 | .
SMILES | PfHsp90 set2 | tim10-1 inh | Rce1 inhib | TIM10 inh | tim23-1 inh | tim10-1 conf
Cc1cccc(NC(=S)N(CCN2CCOCC2)Cc2ccccc2F)c1 | 2.8 | 42.4* | i | -5.9 | 15.9 | 4.7
CCn1nc(C)c(C(=O)Nc2cc(Oc3cc(C)cc(C)c3)cc([N+](=O)[O-])c2)c1C | 28.5 | 42.7* | i | 34.7 | 42.4 | 38.8*
Cc1ccc(-c2nc(-c3ccccn3)no2)cc1 | 55.1 | 42.6* | i | 16.9 | 39.4 | 17.1
CCCN(CC(=O)Nc1ccccc1OC)C(=O)C1=COCCO1 | -1.5 | -0.5 | . | 7.0 | -5.4 | .
COc1cc(NC(=O)C2=C(N3CCOCC3)/C(=C/c3ccc(Cl)cc3)CC2)cc(OC)c1OC | -22.1 | 44.0* | i | 19.6 | 30.7 | 44.3*
CCOc1cccc2cc(-c3nnc(NCc4ccco4)s3)c(=O)oc12 | -14.9 | 40.4* | i | 23.2 | 22.7 | 20.9
O=C(COC(=O)c1ncc(Cl)c(Cl)c1Cl)NC1CCCCCC1 | . | 42.8* | i | 11.2 | 30.3 | 19.2
C[C@@]12CCC=C[C@H]1[C@H](c1ccc3ccccc3c1/C=C/c1ccccc1)N(Cc1ccccc1)C2=O | -12.9 | 5.0 | i | 3.8 | 15.1 | .
Cc1ccc2[nH]c3c(N4CCc5ccccc5C4)ncnc3c2c1 | -1.3 | 39.6 | i | 24.0 | 45.0 | .
COc1ccc(N2CC(C(=O)Nc3nnc(SCC(=O)NCC4CCCO4)s3)CC2=O)cc1 (configuration not stated) | -13.9 | 9.7 | i | -3.9 | 15.6 | .
O=c1c2cc(Cl)ccc2nc(-c2ccc(Cl)c(Cl)c2)n1O | 17.8 | 3.4 | i | 29.5 | 49.1 | .
Brc1ccc(-c2nn3c(Cc4ccccc4)nnc3s2)o1 | -6.3 | 41.5* | i | 23.0 | 20.3 | 10.9
Cc1ccc([N+](=O)[O-])cc1NC(=O)CN1CCC(C)CC1 | 38.8 | 14.0 | i | -27.9 | 2.3 | .
Cc1ccc(C)c(NC(=S)NNC(=O)c2sccc2C)c1 | -17.2 | 21.6 | i | 12.4 | 6.6 | .
CC1(C)C2CCC(C2)C1C/C=N/NC(N)=S (configuration not stated) | 8.0 | 45.6* | i | 17.0 | 30.4 | -5.9
CC1Cc2ccccc2N1C(=S)NC(=O)C1(C)CC1(Cl)Cl (configuration not stated) | -19.6 | 30.4 | i | 8.8 | 31.6 | .
Cc1cccc(-c2nnn(C/C(N)=N/O)n2)c1 | -4.1 | 5.4 | i | -14.4 | 10.1 | .
CCOc1ccccc1N1CCN(C(=O)CSc2ccc3c(c2)OCCO3)CC1 | -18.6 | 28.1 | . | 18.7 | 29.1 | .
CCOc1cc(/C=C2\N=C(C)OC2=O)cc(Br)c1OCCc1ccccc1 | 16.1 | 21.1 | i | 28.9 | 30.4 | .
COc1ccc(OCC(O)CNC(=O)/C=C/c2cccc([N+](=O)[O-])c2)cc1 (configuration not stated) | -8.5 | 17.9 | i | 18.6 | 6.7 | .
CCCOc1ccc(CSCCNC(=S)Nc2ccccc2)cc1 | 3.1 | 46.1* | i | 32.2 | 41.2 | 28.4
CCOc1ccc(Nc2ncnc3c2cnn3Cc2ccccc2)cc1 | 29.0 | 41.0* | i | 24.9 | 38.5 | 36.9*
O=C(Nc1ccc(OC(F)(F)F)cc1)Oc1ccccc1N1CCOCC1 | -2.0 | 16.3 | i | 17.2 | -2.9 | .
COc1ccc(/C=C/C(=O)c2oc3ccc(F)cc3c2C)cc1 | 13.9 | 40.9* | i | 26.8 | 29.1 | 31.4*
Cc1cccc(OCCCC(=O)NNC(=O)c2ccc(F)cc2)c1 | 17.1 | 5.1 | . | -2.0 | 10.7 | .
